Test results published in PubChem BioAssay (NCATS).
Records with an inconclusive call do not appear. The source made the active and inactive calls. Unless noted, the call rests on the fitted dose curve; in most records, active means well fitted curve in the direction sought with a large enough effect; inconclusive means small, poorly fitted or top-dose-only effect, or another doubt; inactive means no such curve, though single readings can be large; an effect the other way counts as inactive or inconclusive.

Legend:
[1] = qHTS assay for measurement of the activity of small molecule inhibitors on Zika virus induced Caspase-3 activity in human iPSC derived neural progenitor cells (hNPCs) (AID 1224857); further: nearly all actives have a fitted effect of over 65% in size
Method in brief: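 Quantitative HTS format: human iPSC neural progenitors, 1 h compound pretreatment, ZIKV 2 FFU/cell for 6 h at 37 C. Percent inhibition derived from luminescent caspase-3/7 signal between uninfected and infected controls.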

[2] = qHTS assay for measurement of the activity of small molecule inhibitors on Zika virus induced Caspase-3 activity in human astrocytoma cells (AID 1224859)
Method in brief: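 Readout is luminescence from Caspase-Glo 3/7 added after a 6 h ZIKV infection (2 FFU/cell) of compound-pretreated (1 h) SNB-19 cells; data expressed as % inhibition versus uninfected and infected wells.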

[3] = qHTS assay to identify small molecule inhibitors of chordoma cells - UCH-1 (AID 1259355); further: nearly all actives have a fitted effect of over 55% in size; further: potency means the concentration at half of the fitted maximal effect; series mostly up to about 46 µM
Method in brief: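 A 48hr growth-inhibition format: each drug tested at 15 concentrations together with added auranofin, camptothecin, doxorubicin, rubitecan and topotecan, with cell viability quantified as CellTiter-Glo luminescence.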

[4] = qHTS assay to identify small molecule inhibitors of chordoma cells - UCH-2 (AID 1259356); further: potency means the concentration at half of the fitted maximal effect
[5] = Natriuretic polypeptide receptor (hNpr1) antagonism - Pilot counterscreen GloSensor control cell line (AID 1347045; calls by dose curve; further: potency means the concentration at half of the fitted maximal effect)
Method in brief: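 The SNP-driven cGMP luminescence signal (50 uM, 20 min, room temperature) was measured in GloSensor HEK293 control cells. Compounds were tested as a LOPAC titration series and preincubated for 30-50 min.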

[6] = biological target: Atrial natriuretic peptide receptor 1 (Homo sapiens) (UniProt P16066); assay: Natriuretic polypeptide receptor (hNpr1) antagonism - Pilot screen (AID 1347049; calls by dose curve;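 further: HEK293 cells with hNpr1 and GloSensor cGMP luciferase stimulated by 0.1 nM hNppA; agonist-evoked cGMP luminescence read 20 min after hNppA addition; series mostly up to about 58 µM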)
Method in brief: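 Cells expressing receptor plus cGMP biosensor are seeded and incubated overnight at 37C, then loaded with GloSensor reagent (2% final) at room temperature for 2 h. Library compounds go on for 30 min. A pre-read precedes agonist (hNppA, 0.1 nM final) and a 20-min readout.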

[7] = biological target: Atrial natriuretic peptide receptor 2 (Homo sapiens) (UniProt P20594); assay: Natriuretic polypeptide receptor (hNpr2) antagonism - Pilot subtype selectivity assay (AID 1347050; calls by dose curve; further: potency means the concentration at half of the fitted maximal effect)
Method in brief: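 Read-out: GloSensor luminescence (CCD imager), baseline vs post-stimulation. HEK293 cells expressing hNpr2; compounds pre-incubated 30-50 min at ambient temperature; hNppC 1 nM final, 20 min.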

[8] = NS1 protein of Zika virus - qHTS assay to identify small molecule inhibitors in human HEK 293 cells (AID 1347053); further: series mostly up to about 46 µM; nearly all actives have a fitted effect of over 55% in size
Method in brief: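 TR-FRET signal from two anti-ZIKV NS1 antibodies quantified NS1 in HEK 293 cells 24 h after MR766 infection at MOI = 0.5; compounds were added 1 h before virus. Uninfected cells and infected cells defined the NS1 normalization range.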

[9] = P-glycoprotein substrates identified in KB-8-5-11 adenocarcinoma cell line, qHTS therapeutic library screen (AID 1346987); further: nearly all actives have a fitted effect of over 65% in size; further: potency means the concentration at half of the fitted maximal effect
Method in brief: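 Human cervical adenocarcinoma KB-8-5-11 cells, selected in colchicine to over-express P-gp and assayed without it, were exposed for 72 h to titrated compounds. An ATP-based luminescent viability signal gave AC50.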

Measured: Potency

Sequence of Atrial natriuretic peptide receptor 1 (Homo sapiens) (P16066 whole entry, looked up): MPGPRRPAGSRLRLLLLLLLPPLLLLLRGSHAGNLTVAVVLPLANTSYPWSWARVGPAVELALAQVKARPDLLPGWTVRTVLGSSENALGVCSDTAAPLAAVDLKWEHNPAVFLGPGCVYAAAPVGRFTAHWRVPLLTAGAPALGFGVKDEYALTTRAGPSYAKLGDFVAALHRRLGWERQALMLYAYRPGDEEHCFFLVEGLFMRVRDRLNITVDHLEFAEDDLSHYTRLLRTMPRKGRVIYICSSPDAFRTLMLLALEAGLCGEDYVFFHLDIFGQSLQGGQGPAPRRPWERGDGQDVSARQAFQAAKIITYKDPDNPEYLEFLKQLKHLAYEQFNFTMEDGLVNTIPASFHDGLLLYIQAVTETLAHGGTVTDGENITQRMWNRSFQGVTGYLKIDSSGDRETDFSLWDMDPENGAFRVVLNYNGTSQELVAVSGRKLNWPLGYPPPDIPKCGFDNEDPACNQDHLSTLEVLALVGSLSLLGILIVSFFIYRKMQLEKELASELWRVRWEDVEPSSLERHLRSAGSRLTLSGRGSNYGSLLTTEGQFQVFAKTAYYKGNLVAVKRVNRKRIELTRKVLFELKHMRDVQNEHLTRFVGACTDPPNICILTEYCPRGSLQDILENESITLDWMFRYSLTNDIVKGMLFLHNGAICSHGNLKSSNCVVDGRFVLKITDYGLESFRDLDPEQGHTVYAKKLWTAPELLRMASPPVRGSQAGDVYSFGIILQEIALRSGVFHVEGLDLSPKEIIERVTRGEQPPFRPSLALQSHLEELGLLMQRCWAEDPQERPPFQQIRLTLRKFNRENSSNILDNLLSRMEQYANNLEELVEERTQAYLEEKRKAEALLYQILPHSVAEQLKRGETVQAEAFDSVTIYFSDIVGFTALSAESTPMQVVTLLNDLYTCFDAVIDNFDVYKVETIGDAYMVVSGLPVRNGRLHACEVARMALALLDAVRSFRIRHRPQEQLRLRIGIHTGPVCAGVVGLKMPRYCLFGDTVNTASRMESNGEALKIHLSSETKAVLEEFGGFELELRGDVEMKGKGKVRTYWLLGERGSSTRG
Sequence of Atrial natriuretic peptide receptor 2 (Homo sapiens) (P20594 whole entry, looked up): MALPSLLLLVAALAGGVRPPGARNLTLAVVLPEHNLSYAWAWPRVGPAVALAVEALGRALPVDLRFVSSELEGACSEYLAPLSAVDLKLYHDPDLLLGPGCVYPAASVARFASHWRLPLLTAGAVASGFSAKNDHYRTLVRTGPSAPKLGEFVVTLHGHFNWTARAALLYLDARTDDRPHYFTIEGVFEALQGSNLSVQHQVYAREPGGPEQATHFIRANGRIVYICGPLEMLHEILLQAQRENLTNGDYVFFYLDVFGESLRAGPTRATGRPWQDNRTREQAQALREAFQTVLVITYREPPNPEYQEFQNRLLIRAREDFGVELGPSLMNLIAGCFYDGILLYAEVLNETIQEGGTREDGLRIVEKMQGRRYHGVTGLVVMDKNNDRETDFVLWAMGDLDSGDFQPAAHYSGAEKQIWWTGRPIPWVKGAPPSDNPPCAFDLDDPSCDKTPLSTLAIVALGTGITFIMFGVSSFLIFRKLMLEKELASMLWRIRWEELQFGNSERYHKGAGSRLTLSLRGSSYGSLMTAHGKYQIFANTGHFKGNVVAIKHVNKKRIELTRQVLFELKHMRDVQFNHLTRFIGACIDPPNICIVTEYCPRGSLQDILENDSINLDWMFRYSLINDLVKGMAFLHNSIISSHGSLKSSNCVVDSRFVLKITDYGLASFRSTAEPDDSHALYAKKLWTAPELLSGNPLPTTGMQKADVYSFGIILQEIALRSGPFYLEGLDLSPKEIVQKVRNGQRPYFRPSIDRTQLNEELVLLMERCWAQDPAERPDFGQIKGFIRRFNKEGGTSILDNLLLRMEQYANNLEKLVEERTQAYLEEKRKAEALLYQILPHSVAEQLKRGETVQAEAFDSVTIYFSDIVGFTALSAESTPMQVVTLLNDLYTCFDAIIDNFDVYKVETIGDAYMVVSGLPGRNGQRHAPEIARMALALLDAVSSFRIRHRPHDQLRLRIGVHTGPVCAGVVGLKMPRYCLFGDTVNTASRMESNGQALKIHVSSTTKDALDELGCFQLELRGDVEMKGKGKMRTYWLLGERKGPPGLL

CN(C)CC[C@@H](c1ccc(Br)cc1)c1ccccn1
not listed: [9]
inactive: all other assays above

CCCC(C(=O)OCCN(CC)CC)(c1ccccc1)c1ccccc1
active: [9] 13 µM | [7] 10.4 µM
not listed: [1]
inactive: all other assays above

CCCCNc1c(C(=O)OCC)c(C)nc2c1cnn2CC
not listed: [7] | [9]
inactive: all other assays above

CC1=C(C)C(=O)C(CCCCC#CCCCC#CCO)=C(C)C1=O
not listed: [5] | [9]
inactive: all other assays above

COCCCC/C(=N\OCCN)c1ccc(C(F)(F)F)cc1
inactive: [1] | [2] | [3] | [6] | [8]

CN(C)C(=O)Oc1ccc[n+](C)c1
not listed: [1] | [9]
inactive: all other assays above

C[C@]12CCC(=O)C=C1CC[C@@H]1[C@@H]2CC[C@@]2(C)[C@H]1CC[C@]2(O)C(=O)CO
not listed: [1] | [9]
inactive: all other assays above

CCCN(CCC)CCc1cccc2c1CC(=O)N2
not listed: [1] | [3]
inactive: all other assays above

CC(=O)[C@]1(O)Cc2c(O)c3c(c(O)c2[C@@H](O[C@H]2C[C@H](N)[C@H](O)[C@H](C)O2)C1)C(=O)c1ccccc1C3=O
inactive: [2] | [6] | [7] | [8]
active: [3] 0.794 µM | [4] 1.16 µM | [9] 4.11 µM

COCCc1ccc(OCC(O)CNC(C)C)cc1 (centres undefined)
not listed: [1] | [9]
inactive: all other assays above

CC(C)NNC(=O)c1ccncc1
not listed: [1]
inactive: all other assays above

Cc1nc2ccccn2c(=O)c1CCN1CCC(C(=O)c2ccc(F)cc2)CC1
not listed: [1] | [9]
inactive: all other assays above

CNC1(C)C2CCC(C2)C1(C)C (centres undefined)
not listed: [1] | [7]
inactive: all other assays above

CN1CCN(CC(=O)N2c3ccccc3C(=O)Nc3cccnc32)CC1
not listed: [1] | [9]
inactive: all other assays above

COC(=O)C1=C(C)NC(C)=C(C(=O)OCCN(C)Cc2ccccc2)C1c1cccc([N+](=O)[O-])c1 (centres undefined)
active: [5] 16.5 µM
inactive: [2] | [3] | [4] | [8]

CN1C(=O)CC[C@H]1c1cccnc1
not listed: [1] | [7]
inactive: all other assays above

CCc1c(C)[nH]c2c1C(=O)C(CN1CCOCC1)CC2 (centres undefined)
not listed: [1] | [3]
inactive: all other assays above

CCc1cccc(N(C)C(N)=Nc2cccc3ccccc23)c1
not listed: [1] | [7] | [9]
inactive: all other assays above
